The values that follow come from article PMC4336329 (PLoS ONE, 2015).

Hit rate of the full screen: of about 310,000 compounds, about 14,000 (4.5%) showed an effect of 50% or more. The effect is printed as a negative number. This excerpt belongs to a sample that is enriched for strong results.
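Note: peak tail current of the secondary pulse compared with the same well before compound.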

In this assay the target is human ether-à-go-go-related gene (hERG) potassium channel (human, UniProt Q12809). In words: primary screen, population patch clamp on CHO cells stably expressing hERG; higher = less effect of the substance.
Sequence of human ether-à-go-go-related gene (hERG) potassium channel (Q12809 whole entry, looked up): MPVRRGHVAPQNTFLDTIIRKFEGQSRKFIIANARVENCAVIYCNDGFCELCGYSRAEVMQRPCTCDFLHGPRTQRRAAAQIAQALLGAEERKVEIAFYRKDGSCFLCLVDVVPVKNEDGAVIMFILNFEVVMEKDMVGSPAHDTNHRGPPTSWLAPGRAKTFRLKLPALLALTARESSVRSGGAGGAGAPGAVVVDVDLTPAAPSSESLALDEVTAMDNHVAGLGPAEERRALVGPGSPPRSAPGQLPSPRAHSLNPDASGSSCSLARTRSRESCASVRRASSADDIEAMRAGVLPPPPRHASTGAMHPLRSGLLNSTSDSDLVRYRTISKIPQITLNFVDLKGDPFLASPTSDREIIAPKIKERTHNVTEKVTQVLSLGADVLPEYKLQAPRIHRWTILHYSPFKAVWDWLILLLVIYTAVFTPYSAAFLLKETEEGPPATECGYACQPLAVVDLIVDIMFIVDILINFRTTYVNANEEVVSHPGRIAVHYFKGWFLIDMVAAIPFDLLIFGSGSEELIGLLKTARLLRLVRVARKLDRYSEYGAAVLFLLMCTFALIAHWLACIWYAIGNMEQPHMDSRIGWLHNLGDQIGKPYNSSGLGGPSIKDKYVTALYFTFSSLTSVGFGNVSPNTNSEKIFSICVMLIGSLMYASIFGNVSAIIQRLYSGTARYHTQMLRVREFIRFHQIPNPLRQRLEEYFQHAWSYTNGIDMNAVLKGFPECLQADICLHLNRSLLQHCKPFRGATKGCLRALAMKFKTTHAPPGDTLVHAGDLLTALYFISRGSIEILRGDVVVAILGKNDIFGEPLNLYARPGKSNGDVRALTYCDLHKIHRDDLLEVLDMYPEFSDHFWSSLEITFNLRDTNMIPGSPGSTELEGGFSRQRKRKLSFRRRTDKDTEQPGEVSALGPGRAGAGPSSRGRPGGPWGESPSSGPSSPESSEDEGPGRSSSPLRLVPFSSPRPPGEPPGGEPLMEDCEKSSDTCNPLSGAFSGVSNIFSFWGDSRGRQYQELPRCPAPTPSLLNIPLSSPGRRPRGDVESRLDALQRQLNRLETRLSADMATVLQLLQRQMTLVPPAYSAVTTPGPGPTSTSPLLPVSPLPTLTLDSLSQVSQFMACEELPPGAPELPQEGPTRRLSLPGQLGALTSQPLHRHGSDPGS
For `COc1ccc(S(=O)(=O)NCC2CCCO2)cc1NC(=O)c1ccccc1F` (stereo not drawn), the “hERG current change (%, negative = inhibition) at 10uM” value was 19.1%. `Cc1ccc(C(=O)NCCN2C3=NC[C@H](C(C)C)N3C[C@H]2Cc2ccc(O)cc2)cc1Br`: the “hERG current change (%, negative = inhibition) at 10uM” value is -26.3%. As to `Cn1c(=O)c2c(nc(SCC(=O)NCC3CCCO3)n2C)n(C)c1=O` (stereo not drawn), the “hERG current change (%, negative = inhibition) at 10uM” value worked out at 2.28%. With `Cc1cc(Br)ccc1NC(=O)CNC(=O)CSc1n[nH]c(N)n1`, the “hERG current change (%, negative = inhibition) at 10uM” value is given as 18.5%. In the case of `C/C=C(\C)C(=O)NCCN1C2=NC[C@@H](Cc3ccccc3)N2C[C@H]1Cc1ccc(O)cc1`, the “hERG current change (%, negative = inhibition) at 10uM” value came out at 12.8%. With `CCCCC1=CC2=CC(=O)C(C)(OC(=O)CC)C(=O)C2=CN1Cc1ccccc1` (stereo not drawn) the figure was -42.9%; with `O=C(COc1ccc(-c2ccccc2)cc1)N1CCN(C(=O)c2cccs2)CC1`, -41.8%; with `CCOC(=O)c1nn(-c2ccc(F)cc2)c(=O)cc1OCC(=O)N1CCN(c2ccccc2)CC1`, -15.6%. On to `CCOc1ccc(S(=O)(=O)N2CCCCC2)cc1NC(=O)CC1OC(=O)c2ccccc21` (stereo not drawn), for which the “hERG current change (%, negative = inhibition) at 10uM” value stood at -31.3%.

For `O=C(N/N=C/c1cccc([N+](=O)[O-])c1)C1COc2ccccc2O1` (stereo not drawn), the “hERG current change (%, negative = inhibition) at 10uM” value was determined as -29.1%. Take `COc1ccc(CCNC(=O)C2CCN(S(=O)(=O)c3c(C)noc3C)CC2)cc1OC`: the “hERG current change (%, negative = inhibition) at 10uM” value was -16.9%. Consider `C(=C\c1ccccc1)/C=N/N1CCN(Cc2ccccc2)CC1`, for which the “hERG current change (%, negative = inhibition) at 10uM” value is listed as 1.45%. For `Cc1ccc(OCC(=O)N/N=C2/SCC(=O)N2Cc2ccco2)cc1`, the “hERG current change (%, negative = inhibition) at 10uM” value is -28%.

Take `Cc1ccc(Cl)cc1NS(=O)(=O)c1ccc2oc(=O)ccc2c1`: the “hERG current change (%, negative = inhibition) at 10uM” value amounted to -25.7%. Take `CCc1ccc(N=C2NC(=O)/C(=C/c3ccc(OCC(=O)O)cc3)S2)cc1`: the “hERG current change (%, negative = inhibition) at 10uM” value stood at 14.6%. As for `O=C(CNC(=O)c1ccc(Oc2ccccc2)cc1)OC1CCCCC1=O` (stereo not drawn), the “hERG current change (%, negative = inhibition) at 10uM” value is -72.2%. Consider `CCC12CCCN3CCc4c(n(c5ccccc45)C(O)(C(=O)OC)C1)C32` (stereo not drawn), for which the “hERG current change (%, negative = inhibition) at 10uM” value is given as -28.9%. Consider `Cc1ccc(Cl)cc1N1CCN(C(=O)C2CCN(S(=O)(=O)c3cccnc3)CC2)CC1`, for which the “hERG current change (%, negative = inhibition) at 10uM” value came to -46%. With `CC(=O)c1cccc(CN2CCC(CO)(CCOc3ccccc3)CC2)c1` the figure was -41.5%. With `COCC1CCCCN1Cc1cn[nH]c1-c1ccc(OC)cc1OC` (stereo not drawn) the figure was -25.5%; with `COc1ccccc1C(=O)N1CC(=O)Nc2ccc(C)cc2C1c1ccc(F)cc1` (stereo not drawn), -38.6%; with `Cc1ccc(C(=O)N/C(=C\c2cccs2)C(=O)N2CCCCCC2)cc1`, -50.7%.

For the compound `Cc1oc(-c2cccc(Cl)c2)nc1CN1CCC(C(=O)NCc2ccco2)CC1`, the “hERG current change (%, negative = inhibition) at 10uM” value is -78%. Take `COc1ccc(C(CNC(=O)Cc2ccccc2Cl)N2CCCCC2)cc1` (stereo not drawn): the “hERG current change (%, negative = inhibition) at 10uM” value turned out to be 23%. Consider `COC(=O)C1=C(C)N(Cc2ccccc2)C(=S)N[C@H]1c1ccccc1`, for which the “hERG current change (%, negative = inhibition) at 10uM” value was -2.64%.

Consider `O=C(c1ccc(NS(=O)(=O)c2ccccc2)cc1)N1CCN(Cc2ccc3c(c2)OCO3)CC1`, for which the “hERG current change (%, negative = inhibition) at 10uM” value was -63.8%. Regarding `NC(=O)CSc1nnc(NC(=O)C2CC(=O)N(c3ccc(F)cc3)C2)s1` (stereo not drawn), the “hERG current change (%, negative = inhibition) at 10uM” value came out at 26.1%. With `O=C(CSc1nc2c(c(C(F)(F)F)n1)CCc1ccccc1-2)NCc1ccc(F)cc1`, the “hERG current change (%, negative = inhibition) at 10uM” value turned out to be 14.2%. For `COc1ccc(C(=O)/C=C/NCc2ccc(C)cc2)cc1`, the “hERG current change (%, negative = inhibition) at 10uM” value is -17.2%. `COc1ccc2nc(C)cc(Nc3ccc(N4CCN(C)CC4)cc3)c2c1`: the “hERG current change (%, negative = inhibition) at 10uM” value is reported as -1.75%. Regarding `Cc1c(C(=O)N2CCN(Cc3ccc4c(c3)OCO4)CC2)sc2ncnc(N3CCN(c4ccccc4)CC3)c12`, the “hERG current change (%, negative = inhibition) at 10uM” value turned out to be 7.82%.

As to `O=C(O)c1ccc(Br)cn1`, the “hERG current change (%, negative = inhibition) at 10uM” value was determined as 9.73%.

With `O=C(CN1CCN(c2ccccn2)CC1)NCCc1ccccc1`, the “hERG current change (%, negative = inhibition) at 10uM” value is -9.55%. As for `O=C(CS(=O)(=O)c1ccc(F)cc1)Nc1nccs1`, the “hERG current change (%, negative = inhibition) at 10uM” value came to 9.06%.

Take `CCCCCOC(=O)c1ccccc1C(=O)O`: the “hERG current change (%, negative = inhibition) at 10uM” value came to 16.1%.

As for `OCC1(Cc2cccc(Cl)c2)CCCN(Cc2ccc3cc(F)ccc3n2)C1` (stereo not drawn), the “hERG current change (%, negative = inhibition) at 10uM” value is on record as -23.8%. In the case of `O=C(CN1CCCCCC1)Nc1ccc([N+](=O)[O-])cc1Br`, the “hERG current change (%, negative = inhibition) at 10uM” value was 6.13%. Then `COc1ccc(-c2[nH]ncc2CN2CCCOc3c(cccc3OC)C2)c(OC)c1`, with -48%. As to `COc1ccccc1NC(=O)C(C)Sc1nc2ccccc2c(=O)n1CC1CCCO1` (stereo not drawn), the “hERG current change (%, negative = inhibition) at 10uM” value amounted to -37.2%.

Take `O=C(c1ccc(Cl)cc1)c1ccc(OCC(O)CN2CCOCC2)cc1` (stereo not drawn): the “hERG current change (%, negative = inhibition) at 10uM” value amounted to -19.7%. `O=C(NCCc1cccc(C(F)(F)F)c1)C1CCC(=O)N(CCc2cccc(F)c2)C1` (stereo not drawn): the “hERG current change (%, negative = inhibition) at 10uM” value is reported as -56.8%. For `CC12CCC(=O)N1C(C(=O)Nc1ccc(F)cc1)CS2` (stereo not drawn), the “hERG current change (%, negative = inhibition) at 10uM” value is reported as 12.4%. With `COc1ccc(/C=N/NC(=O)c2cccc(Br)c2)cc1Cn1cc(Cl)cn1`, the “hERG current change (%, negative = inhibition) at 10uM” value is reported as 8.83%. Then `CCN(CC)S(=O)(=O)c1cccc(-c2n[nH]c(=S)n2C)c1`, with -51.8%; and `CCCCC1=CC2=CC(=O)C(C)(OC(=O)CC)C(=O)C2=CN1Cc1ccc(OC)cc1` (stereo not drawn), with -55.1%; and `COc1cccc(CC2(CO)CCCN(CC3=Cc4cc(OC)ccc4OC3)C2)c1` (stereo not drawn), with -21.5%. On to `Cc1cc(C(=O)CSc2cccc[n+]2[O-])c(C)n1-c1ccc(OC(F)F)cc1`, for which the “hERG current change (%, negative = inhibition) at 10uM” value is -61.9%. In the case of `Cc1ccccc1CNC(=O)C1CCN(c2nnc(N3CCCC3=O)s2)CC1`, the “hERG current change (%, negative = inhibition) at 10uM” value is given as 19.3%. As to `CC1CCCN(CCCCOc2cccc(Br)c2)C1.O=C(O)C(=O)O` (stereo not drawn), the “hERG current change (%, negative = inhibition) at 10uM” value is -69%.

In the case of `Cl.OCCN1CCN(CC(O)COCC2COc3ccccc3O2)CC1` (stereo not drawn), the “hERG current change (%, negative = inhibition) at 10uM” value is recorded as 33.4%. With `O=C1C2ON(c3ccccc3)C(c3cccnc3)C2C(=O)N1c1ccc(Cl)c(Cl)c1` (stereo not drawn) the figure was 10.5%; with `COC(=O)c1ccc(OCC2c3cc(OC)c(OC)cc3CCN2C(C)=O)cc1` (stereo not drawn), 8.8%. Then `COc1cccc(OC)c1C(=O)Nc1cc(C)on1`, with 7.22%; and `CCN(CC)CCn1c(NC(=O)c2ccccc2O)nc2ccccc21`, with -68%. In the case of `Cc1ccc(NC(=O)C(C)N2CCOCC2)c(C(=O)c2ccccc2)c1` (stereo not drawn), the “hERG current change (%, negative = inhibition) at 10uM” value was -26.9%. Regarding `CCOc1ccccc1CN1CCNC(=O)C1CC(=O)NCc1nccn1CC` (stereo not drawn), the “hERG current change (%, negative = inhibition) at 10uM” value was 18.8%. With `COc1ccc(S(=O)(=O)N2CCCCCC2)cc1C(=O)N(C)Cc1ccc(C)cc1`, the “hERG current change (%, negative = inhibition) at 10uM” value is -40.3%. `Cc1nnc(NC(=O)CSc2nnc(CNC(=O)c3ccc(S(=O)(=O)N(C)C)cc3)o2)s1`: the “hERG current change (%, negative = inhibition) at 10uM” value is 22.6%. Turning to `COc1cccc(COCC(O)CN2CCC(C(N)=O)CC2)c1` (stereo not drawn), the “hERG current change (%, negative = inhibition) at 10uM” value is 12.3%. Then `O=C(C1=C[C@H](c2ccccc2)C[C@H](OCCCCO)O1)N1CCN(Cc2ccc3c(c2)OCO3)CC1`, with -41.8%. On to `CC(=O)Nc1ccc(S(=O)(=O)N2CCC(N(C)CCC(C)C)CC2)cc1.Cl`, for which the “hERG current change (%, negative = inhibition) at 10uM” value is reported as -46.8%.

`COc1ccc(CN2CCC(C(=O)Nc3ccc(Oc4cccnc4)cc3)CC2)c(C)c1C`: the “hERG current change (%, negative = inhibition) at 10uM” value is recorded as -36.8%. `CCOC(=O)N1CCN(C(=O)CSc2nnc(-c3ccccc3OC)o2)CC1`: the “hERG current change (%, negative = inhibition) at 10uM” value was -12.9%. With `Cc1ccc(CNC(=O)c2ccccc2NC(=O)CN2CCN(C)CC2)cc1` the figure was -59.2%; with `CC(=O)c1cnc2c(-c3ccc(Cl)cc3)cnn2c1C`, -1.45%; with `CCCC(C)C(=O)Nc1nc(C)c(-c2csc(Nc3ccccc3OC)n2)s1` (stereo not drawn), 14.5%. As for `COc1ccccc1NC(=O)Nc1nn(C)c2cccc(OC)c12`, the “hERG current change (%, negative = inhibition) at 10uM” value came to 2.03%. `Cc1ccc(C(=O)CSc2ccccc2C(=O)O)cc1`: the “hERG current change (%, negative = inhibition) at 10uM” value is 16.9%. For `O=C(OCC(=O)N1CCN(C(=O)c2ccco2)CC1)c1cc(-c2ccccc2)nc2ccccc12`, the “hERG current change (%, negative = inhibition) at 10uM” value is reported as -60.3%. On to `CCc1ccc(N2C(=O)NC(=O)C(CCc3ccncc3)(CCc3ccncc3)C2=O)cc1`, for which the “hERG current change (%, negative = inhibition) at 10uM” value was -69.9%. Take `COc1ccc(CN2CCC(C)CC2)cc1OCc1ccccc1`: the “hERG current change (%, negative = inhibition) at 10uM” value is -49.6%. As for `Cc1c(C(=O)OCC(=O)N(C)c2ccccc2)oc2ccccc12`, the “hERG current change (%, negative = inhibition) at 10uM” value worked out at 3.17%. As to `CCn1cc(CNC(=O)/C=C/c2ccc([N+](=O)[O-])cc2)cn1`, the “hERG current change (%, negative = inhibition) at 10uM” value is -33.6%.

As for `COc1cc(CN2CCCCC2C(=O)Nc2ccc(Oc3ccccc3)nc2)ccc1O` (stereo not drawn), the “hERG current change (%, negative = inhibition) at 10uM” value was -4.36%. Then `CCOC(=O)c1oc2ccccc2c1CN1CCN(c2ccccc2)CC1.Cl`, with -26.6%.
